High-throughput results from PubChem.
Pf growth 96h: P. falciparum growth inhibition at 96 hour, primary screen for plastid delayed-death inhibitors; P. falciparum luciferase reporter growth, 96 h; actives 6.9% (n = 320,000); AID 504834; Potency, µM (highest dose often 28.7 µM), actives largely listed as inhibitors
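96 h incubation, 37 C, 5% CO2, of luciferase-reporter P. falciparum-infected RBCs (2% hematocrit, 0.05% parasitemia final) with test compounds; endpoint luminescence.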
NS1 function inh: blocks influenza NS1 protein function; Potency, µM (highest dose often 46.1 µM); actives 0.4% (n = 270,000); AID 2326; calls by dose curve; further: actives are rising curves; nearly all actives have a fitted effect of over 50% in size
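Compounds were scored for reversing the slow growth caused by influenza A NS1 in S. cerevisiae, measured by optical density at 600 nm. Assay medium contained 2% galactose at pH 6.0; NS1-free yeast of the same strain were the positive control.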
SARS PLpro yeast: blocks SARS-CoV papain-like protease in a yeast assay | S. cerevisiae expressing SARS-CoV PLpro, growth rescue | Potency, µM (top dose mostly 32.9 µM), actives largely listed as activators | actives 0.19% (n = 330,000) | AID 485353; calls by dose curve; further: nearly all actives have a fitted effect of over 55% in size
CHX counter: counter-screen hit for Shiga toxin inhibitors, cycloheximide; cell reporter, cycloheximide protein synthesis inhibition counterscreen; max response, %; actives 12% (n = 300,000); AID 2314; in the data active means max response mostly above about 13%, no sharp cut-off; inactive means mostly below about 14%; further: read at 38.3 µM for the half of the compounds with a filed dose
Shiga inhibitor: inhibitors of Shiga toxin in Vero cells; actives 9.2% (n = 290,000); AID 2315; inhibition, % at 38.7 µM; Vero cells, Shiga toxin protein synthesis inhibition reporter; in the data active means inhibition mostly above about 28%, no sharp cut-off; inactive means mostly below about 43%
Pf growth 48h: P. falciparum growth inhibition at 48 hours (one generation) | actives 5.9% (n = 310,000) | P. falciparum luciferase growth in erythrocytes, 48 h | Potency, µM (highest dose often 28.7 µM), actives largely listed as inhibitors
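Luminescence readout; reporter = integrated firefly luciferase in P. falciparum. RBC culture at 2% hematocrit, 0.1% parasitemia final, 37 C/5% CO2; decreased signal taken as growth inhibition.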
Each line names hits and unclear results; the compound was inactive in the other large screens; ! = not active in a repeat. In the library only some 21% were active in any assay of this set; here they are far more common. Unless noted, the call rests on the fitted dose curve; in most records, active means well fitted inhibition curve with a large enough effect; inconclusive means small, poorly fitted or top-dose-only effect, or another doubt; inactive means no such curve, though single readings can be large or run the other way.

CC(C)CCOP(N)(=O)Oc1ccccc1 (stereo unspecified)	Pf growth 96h 2.08µM
CCOc1nc(C)ccc1-c1noc(-c2ccccc2OC)n1	CHX counter 24
COc1c2ccc(OCC/C(C)=C/C(=O)C=C(C)C)cc2nc2occc12	none (no result: Pf growth 96h, NS1 function inh, CHX counter, Shiga inhibitor, Pf growth 48h)
CS(=O)(=O)c1ccccc1-c1nc(-c2ccc(C(F)(F)F)cc2)no1	CHX counter 21, Shiga inhibitor 60
O=C(CSc1nc2nn(-c3ccccc3)c(=O)c-2c2n1CCCCC2)Nc1cccc(F)c1	none (no result: Pf growth 96h, NS1 function inh, CHX counter, Shiga inhibitor, Pf growth 48h)
COCCn1c(SCc2nc3ccccc3s2)nc2ccccc21	CHX counter 37, Shiga inhibitor 147
COc1ccc(C2CC(c3cccs3)=NN2C(=O)CSc2nc(=O)n3cc(C)ccc3n2)cc1 (stereo unspecified)	Pf growth 96h 8.28µM, Pf growth 48h 10.4µM (no result: NS1 function inh, CHX counter, Shiga inhibitor)
CC(C)Oc1ccc(C(=O)Nc2nc3ccccc3[nH]2)cc1	CHX counter 25
CC(C)C(O)(C#CCN1CCCCC1)C(C)C	Pf growth 96h inconclusive, SARS PLpro yeast inconclusive
N#Cc1ccc(CSc2nnc(-c3cccnc3)o2)cc1	none
CC(C)c1ccc(Nc2nc(Cl)nc(NCCO)n2)cc1	Pf growth 96h inconclusive, NS1 function inh inconclusive, CHX counter 12
O=C(N=Nc1c(O)[nH]c2ccc([N+](=O)[O-])cc12)c1ccccc1Cl	none
COc1cc(OC)cc(-c2nc(-c3ccc(Br)cc3)no2)c1	Pf growth 96h inconclusive
CC(=O)OC(C(=O)NC1CCCCC1)c1cccc(F)c1 (stereo unspecified)	none
COc1ccccc1C(=O)CC(=O)c1ccccc1	Pf growth 96h inconclusive, CHX counter 67.6, Shiga inhibitor 85.4
Fc1ccccc1/C=N/Nc1nc(N2CCCCC2)nc(N2CCCCC2)n1	Pf growth 48h inconclusive
COc1ccc(C)cc1NC(=O)C(=O)NNC(=O)c1ccco1	Pf growth 96h 1.9µM
COc1ccc(/C=C/C(=O)Nc2ccc3c(c2)CCC3)cc1OC	none
CC(C)c1nnc(NC(=O)c2ccc(S(=O)(=O)N3CCOCC3)cc2)s1	Pf growth 96h inconclusive
CN(c1ccc(Cl)cc1)c1cc(=O)n(C)c2ccccc12	Pf growth 48h 5.9µM
O=C(Nc1cccnc1)c1cc2c(s1)-c1ccccc1OC2	CHX counter 43, Shiga inhibitor 54, Pf growth 48h inconclusive (no result: SARS PLpro yeast)
O=C1C=C(N2CCOCC2)c2ccccc2C1=O	Pf growth 48h inconclusive (no result: Shiga inhibitor)
CCCC(=O)Nc1nnc(-c2ccco2)s1	Pf growth 96h 13µM, CHX counter 40, Shiga inhibitor 58
COc1ccccc1NC(=O)NCC(c1ccco1)N1CCCCC1 (stereo unspecified)	Pf growth 96h inconclusive (no result: NS1 function inh)
Cc1ccc(NC(=O)Nn2cnnc2)cc1Cl	Pf growth 96h inconclusive
O=C(NCCOc1ccccc1)C(=O)NCC1CCCO1 (stereo unspecified)	CHX counter 11.6, Shiga inhibitor 36.9
O=C(CSc1ncn(-c2ccccc2)n1)Nc1nc2ccccc2s1	none
O=C(Cc1cnc2ncnn2c1)N1CCc2c([nH]c3ccccc23)C1c1ccccn1 (stereo unspecified)	none
Oc1ccc(Cl)cc1C1=NNC(c2cc(Br)cc3c2OCOC3)C1 (stereo unspecified)	Pf growth 48h inconclusive
COC(=O)C1=C(c2ccc(Cl)c(C(F)(F)F)c2)C[C@@H]2CC[C@H]1N2C(=O)N1CCCC1	Pf growth 96h inconclusive, Pf growth 48h 11.7µM (no result: NS1 function inh, CHX counter, Shiga inhibitor)
COc1ccccc1OCCNC(=O)c1ccc(C)o1	none (no result: NS1 function inh, CHX counter, Shiga inhibitor)
CCC(=O)Nc1ccc(NC(=O)c2ccco2)cc1	CHX counter 25, Shiga inhibitor 57
CC12CCC(C(=O)N(CSC(=S)N/N=C\c3ccccc3)C1=O)C2(C)C (stereo unspecified)	Pf growth 96h inconclusive, NS1 function inh inconclusive, SARS PLpro yeast 10µM, Pf growth 48h inconclusive
FC(F)(F)c1ccccc1-c1nc(-c2ccncc2)no1	CHX counter 40, Shiga inhibitor 47, Pf growth 48h inconclusive
COC(=O)C1=C(c2c(C)noc2C)C[C@@H]2CC[C@H]1N2C(=O)N1CCOCC1	none (no result: NS1 function inh, CHX counter, Shiga inhibitor)
O=C(COc1ccc2c(c1)OCO2)Nc1nccs1	Pf growth 96h inconclusive, Shiga inhibitor 58
COC(=O)c1cccc(NC(=O)CN2CCOCC2)c1	Pf growth 96h 10µM
OCC1(Cc2cccc(Cl)c2)CCCN(Cc2cn[nH]c2C2CCCCC2)C1 (stereo unspecified)	Pf growth 48h 11.7µM
COc1ccc(OCC(=O)Nc2cc(NC(=O)c3ccco3)ccc2OC)cc1	Pf growth 96h 8.3µM, Pf growth 48h inconclusive
COc1cccc(C(=O)CC(C#N)c2ccc(F)cc2)c1 (stereo unspecified)	Shiga inhibitor 26, Pf growth 48h inconclusive
Cc1cc(C(=O)COC(=O)c2nccnc2N)c(C)n1C	CHX counter 41.7, Shiga inhibitor 103.5 (no result: NS1 function inh)
CCc1ccc(C(=O)CCC(=O)Nc2ccc(OC)c(S(=O)(=O)N3CCCCC3)c2)cc1	Pf growth 96h inconclusive (no result: NS1 function inh, CHX counter, Shiga inhibitor)
Cc1cccc(C(=O)NCC(=O)N2CC(=O)Nc3ccccc32)c1	none (no result: NS1 function inh)
Cc1cccc(NC(=O)C2CCN(S(=O)(=O)c3c(C)c(C)cc(C)c3C)CC2)n1	Pf growth 48h inconclusive (no result: NS1 function inh, CHX counter, Shiga inhibitor)
CCCc1nc2c(=O)n(C)c(=O)[nH]c2n1CCC	Pf growth 96h 10.4µM (no result: Pf growth 48h)
O=C(CCS(=O)(=O)c1ccccc1)N1CCN(c2ccccc2)CC1	Pf growth 96h inconclusive, CHX counter 40, Shiga inhibitor 84
O=C(NO)c1ccc(OC(F)F)cc1	Pf growth 96h inconclusive, NS1 function inh inconclusive, Pf growth 48h 10µM
O=C(NCc1ccccn1)c1ccc(OC2CCN(Cc3ccccc3O)CC2)cc1	Pf growth 96h inconclusive, Pf growth 48h inconclusive
O=C(CCSc1ccccc1)NCC1CCCO1 (stereo unspecified)	CHX counter 29.4, Shiga inhibitor 63.4 (no result: Pf growth 96h)
